Among all 340,000 compounds or so, about 2,100 (0.62%) were called active.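 How the source made its calls: active means first-screen hits whose inhibition reached a set limit at any dose in the follow-up dose series; inconclusive means inhibition above the set first-screen limit but never retested; inactive means the rest.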 Only a sample is shown. Potency and affinity values are given separately.
molecular target: Rac GTPase-activating protein 1 (Homo sapiens) (UniProt Q9H0H5); assay: blockers of MgcRacGAP-driven Rac1 GTP hydrolysis – biochemical, ADP Hunter fluorescence, primary and confirmatory, confirmation (AID 624330); conditions: MgcRacGAP-stimulated Rac1 GTP hydrolysis, at 30 µM, stronger effect = higher value, GST-tagged Rac1 F28L mutant substrate;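 further: fluorescence reports GDP produced by GAP-driven GTP hydrolysis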
Sequence (Q9H0H5 whole entry, looked up): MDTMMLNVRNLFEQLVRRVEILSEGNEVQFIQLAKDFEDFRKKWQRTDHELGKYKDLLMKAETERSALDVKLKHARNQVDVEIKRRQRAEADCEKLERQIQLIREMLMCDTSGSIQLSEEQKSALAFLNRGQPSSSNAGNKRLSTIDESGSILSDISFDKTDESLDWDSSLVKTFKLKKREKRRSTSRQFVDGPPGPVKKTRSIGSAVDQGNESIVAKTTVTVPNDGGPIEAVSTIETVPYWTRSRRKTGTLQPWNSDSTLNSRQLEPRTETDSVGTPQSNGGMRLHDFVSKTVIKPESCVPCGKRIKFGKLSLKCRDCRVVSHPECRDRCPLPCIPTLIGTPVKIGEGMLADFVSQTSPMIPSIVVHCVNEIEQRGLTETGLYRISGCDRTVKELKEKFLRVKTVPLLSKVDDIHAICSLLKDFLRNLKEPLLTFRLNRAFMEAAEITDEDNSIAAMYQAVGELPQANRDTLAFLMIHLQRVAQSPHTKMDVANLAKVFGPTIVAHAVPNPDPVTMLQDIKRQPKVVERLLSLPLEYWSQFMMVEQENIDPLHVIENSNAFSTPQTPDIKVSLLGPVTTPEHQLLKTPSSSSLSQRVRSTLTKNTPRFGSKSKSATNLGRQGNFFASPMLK

inhibition, inactive:
COc1ccc(C(=O)Nc2ccc(Oc3nc(C)nc4sc(-c5ccccc5)cc34)cc2)cc1OC 2.99%
CC(C)(C)NC(=O)C(c1ccc(O)cc1)N(C(=O)CCC(=O)Nc1nccs1)c1cccc(F)c1 (configuration not stated) 8.98%
COc1cc(/C=N/n2c(C)nnc2C)cc(OC)c1OC 3.62%
COc1cc(/C=N/n2c(-c3ccccc3)n[nH]c2=S)cc(OC)c1OC 14.2%
COc1ccc(/C=N/n2c(-c3cc(C)[nH]n3)n[nH]c2=S)cc1 21.4%
COc1cc(/C=N/N2CCCCC2)cc(OC)c1O 17.9%
O=C(COc1ccc(Cl)cc1)Nc1ccc(C(=O)NCc2cccnc2)cc1 9.05%
COc1ccc(NC(=O)c2cccc3ccccc23)cc1OC -23.3%
O=C(O)CCS(=O)(=O)c1ccccc1Cl -0.02%
COc1cccc(N(CC(=O)N2CCN(C)CC2)S(=O)(=O)c2ccc(C)cc2)c1 -2.09%
Cc1ccc(S(=O)(=O)N2CCN(c3ccc(C(=O)N4CCOCC4)cc3[N+](=O)[O-])CC2)cc1 3.02%
CC(=O)Nc1nonc1NC(=O)CSc1ncn[nH]1 1.36%
CCOC(=O)C1C(=O)N(C(=O)c2ccc(OC)cc2)CC1c1ccccc1 (configuration not stated) 3.29%
O=C(C[C@@H]1C/C=C\C[C@H](NC(=O)OCC2c3ccccc3-c3ccccc32)C(=O)OC[C@H]2CCCN2C1=O)NCCO 5.33%
CN(C)c1ccc(/C=C(/C(=O)c2ccc(Cl)cc2Cl)n2cncn2)cc1 3.83%
COc1ccc(/C=C(/C(=O)c2ccc(Cl)cc2Cl)n2cncn2)cc1 11.7%
O=C(N/N=C\c1cccnc1)c1ccc(Cl)cc1Cl 8.54%
CC(C)/C=C(/C(=O)c1ccc(Cl)cc1Cl)n1cncn1 7.69%
CCN(CC(=O)NCc1cccs1)C(=O)c1cccc(S(=O)(=O)N2CC(C)OC(C)C2)c1 (configuration not stated) -2.83%
O=C(Cn1ncc2c1-c1ccccc1OC2)N1CCc2ccccc21 2.35%
CCCCOc1ccc(C(=O)N/C(=C/C=C/c2ccccc2)C(=O)NCCCO)cc1 12.1%
O=S1c2ccccc2Nc2ccccc21 18.2%
COC(=O)/C(C#N)=C1/C=Cc2ccccc2N1 -5.37%
O=C(Cn1cc(C(=O)C(F)(F)F)c2ccccc21)Nc1ccccc1F 13.4%
O=C(O)C1(C(=O)O)CCCC1 1.88%
O=C(CCCCO)CCCCCCCC[C@H]1N[C@H](CO)[C@H](O)[C@@H]1O[C@@H]1O[C@H](CO)[C@@H](O)[C@H](O)[C@H]1O 6.38%
NC[C@H]1O[C@H](O[C@H]2[C@H](O)[C@@H](O[C@H]3O[C@H](CO)[C@@H](O)[C@H](N)[C@H]3O)[C@H](N)C[C@@H]2N)[C@H](N)C[C@@H]1O 6.29%

Source: PubChem BioAssay AID624330 (Southern Research Specialized Biocontainment Screening …, 2012)
